From PubChem BioAssay AID652115 (Broad Institute, 2013) come the findings set out here.

SMILES strings stand for the structures. The whole screen tested about 330,000 compounds, of which about 3,800 (1.2%) were called active. Cut-off read from the data, not from the text of the source: active = inhibition above about 15%; inconclusive = no clear call, values can overlap the other calls; inactive = below that. For the sample, actives were picked, then their nearest neighbours and some compounds at random.

The target in this test is NAD-dependent protein deacylase sirtuin-5, mitochondrial (Homo sapiens) (UniProt Q9NXA8). The experiment in a line: blockers of sirtuin-5 deacylase activity – biochemical, fluorescence imaging, single point, set 5, primary screen (AID 652115). To be noted: Purified SirT5, succinyl-peptide AMC, trypsin-coupled fluorescence; at 15 µM; stronger effect = higher value.
Sequence of NAD-dependent protein deacylase sirtuin-5, mitochondrial (Homo sapiens) (Q9NXA8 whole entry, looked up): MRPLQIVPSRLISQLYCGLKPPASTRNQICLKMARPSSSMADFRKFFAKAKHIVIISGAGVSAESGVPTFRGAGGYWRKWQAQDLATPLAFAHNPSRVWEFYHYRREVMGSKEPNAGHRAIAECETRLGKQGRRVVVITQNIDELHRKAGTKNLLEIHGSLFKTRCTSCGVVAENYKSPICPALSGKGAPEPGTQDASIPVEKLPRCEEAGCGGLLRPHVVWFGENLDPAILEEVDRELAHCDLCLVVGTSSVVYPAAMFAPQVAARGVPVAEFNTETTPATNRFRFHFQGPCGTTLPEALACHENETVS
As to `Cc1ccccc1NC(=O)CSC(=O)c1ccccc1`, the inhibition (usually the relative decrease from the control value, in per cent) was -2.14% (inactive). In the case of `O=C(N[C@H]1CC[C@H](CCn2cc(-c3ccccc3F)nn2)O[C@@H]1CO)c1ccc2c(c1)OCO2`, the inhibition was 1.25% (inactive). With `C[C@H](CO)N1C[C@H](C)[C@H](CN(C)S(=O)(=O)c2ccc(F)cc2)OCCCC[C@H](C)Oc2ccc(NS(=O)(=O)c3ccc(Cl)cc3)cc2C1=O`, the inhibition is 17.6% (active).

As for `CCOC(=O)c1c(-c2ccccc2)oc2cc(Br)c(O)cc12`, the inhibition was 0.164% (inactive). As to `NC(=O)c1ccc(NC(=O)COC(=O)c2c3c(nc4ccccc24)/C(=C\c2ccc4c(c2)OCO4)CCC3)cc1`, the inhibition is -2.29% (inactive).

For `CC1COc2ccccc2N1C(=O)c1ccc(F)cc1` (stereo not given), the inhibition is 22.7% (active). As for `CCC(=O)N1C[C@@H](C)[C@H](OC)CN(C)C(=O)c2ccc(NC(=O)c3ccc(F)cc3)cc2OC[C@@H]1C`, the inhibition is -5.95% (inactive). Consider `C[C@@H]1CN([C@@H](C)CO)S(=O)(=O)c2ccc(C#CCC3CCCC3)cc2O[C@H]1CN(C)C(=O)CC1CC1`, for which the inhibition was 9.11% (inactive). As for `CCC(=O)N1[C@@H]2c3ccc(-c4ccc(F)cc4)c(=O)n3C[C@H]1[C@H](CO)[C@H]2C(=O)N(C)C`, the inhibition is -32.2% (inactive). In the case of `O=C(C[C@H]1CC[C@H]2[C@@H](COC[C@@H](O)CN2Cc2ccccc2F)O1)NCc1ccccc1F` it was 3.18% (inactive).

Turning to `C[C@@H]1CN([C@@H](C)CO)C(=O)c2cc(/C=C/c3ccccc3)cnc2O[C@H]1CN(C)C(=O)Nc1ccc(C(F)(F)F)cc1`, the inhibition was 8.54% (inactive).

Turning to `O=C(NCCc1ccc(F)cc1)c1ccc(S(=O)(=O)N2CCCCC2)cc1`, the inhibition was -0.792% (inactive). On to `C[C@@H]1CN([C@@H](C)CO)S(=O)(=O)c2ccc(/C=C/c3ccccc3)cc2O[C@H]1CN(C)C(=O)Nc1cc(F)ccc1F`, for which the inhibition was -3.9% (inactive). As for `CCCCNC(=O)C[C@@H]1C[C@@]2(C(=O)OC)CC(C)(C)CC=C2N(Cc2ccco2)C1=O`, the inhibition is 21.7% (active).

For `CO[C@@H]1CN(C)C(=O)c2cc(NS(=O)(=O)CC(F)(F)F)ccc2OC[C@H](C)N(Cc2ccccn2)C[C@@H]1C`, the inhibition is 2.12% (inactive). As to `O=C(C[C@@H]1CC[C@@H]2[C@H](COC[C@@H](O)CN2Cc2ccc(Cl)cc2)O1)NCc1ccccc1Cl`, the inhibition is -1.3% (inactive). Next, `CCCNC(=O)N1C[C@H](C)[C@@H](OC)CN(C)C(=O)c2ccc(NS(C)(=O)=O)cc2OC[C@@H]1C`: -4.54% (inactive); `O=C(C[C@@H]1CC[C@H](NC(=O)c2ccncc2)[C@@H](CO)O1)Nc1ccc(-c2ccccc2)cc1`: -3.04% (inactive). On to `CCC(=O)Nc1ccc2c(c1)C(=O)N(C)[C@H]1CC[C@H](CC(=O)NCC3CCCCC3)O[C@H]1CO2`, for which the inhibition is -3.85% (inactive). For the molecule `C[C@@H]1CN([C@@H](C)CO)S(=O)(=O)c2ccc(/C=C/c3ccccc3)cc2O[C@@H]1CN(C)C(=O)Nc1cc(F)ccc1F`, the inhibition was 21.7% (active).

With `CNC(=O)c1ccc2nc(NC(C)=O)sc2c1`, the inhibition was 17.4% (active). As to `Cc1ccc(S(=O)(=O)N(C)C[C@H]2OCCCC[C@@H](C)Oc3ccc(NS(C)(=O)=O)cc3C(=O)N([C@H](C)CO)C[C@@H]2C)cc1`, the inhibition is -1.35% (inactive).

Regarding `COc1ccc(Br)cc1/C=N/Nc1ccc(Cl)c(C(=O)O)c1`, the inhibition was -8.87% (inactive).

Regarding `CCOC1=C2[C@@H](CN(S(=O)(=O)c3ccc(C)cc3)[C@H]2c2ccccc2F)[C@H]2C(=O)N(Cc3ccccc3)C(=O)[C@H]2C1`, the inhibition is 10.7% (inactive). For `CCCN1[C@H](C(=O)NC2Cc3ccccc3C2)[C@@H](CO)[C@@H]2Cn3c(cccc3=O)[C@@H]21`, the inhibition was 2.03% (inactive). For the molecule `CO[C@@H]1CN(C)C(=O)c2cc(NC(=O)C3CC3)ccc2OC[C@H](C)N(CC2CC2)C[C@H]1C`, the inhibition was -3.23% (inactive).

On to `O=C(N/N=C/c1ccco1)c1csc2c1CCCC2`, for which the inhibition was 15.8% (active).

On to `CO[C@@H]1CN(C)C(=O)c2cc(NC(=O)C3CC3)ccc2OC[C@@H](C)N(Cc2nccs2)C[C@@H]1C`, for which the inhibition was -0.135% (inactive). In the case of `O=C(COC(=O)c1ccc([N+](=O)[O-])o1)NC12CC3CC(CC(C3)C1)C2`, the inhibition was -5.22% (inactive).

As for `O=C(CN1CCOCC1)N1CCCCN2[C@H](C1)[C@H](c1ccc(-c3ccccc3F)cc1)[C@@H]2CO`, the inhibition was 22.6% (active). Next, `Cn1c(CC(=O)Nc2ccc(F)cc2)nnc1SCC(=O)NC1CCCCC1`: 0.115% (inactive); `COCC#Cc1cnc2c(c1)C(=O)N([C@H](C)CO)C[C@@H](C)[C@@H](CN(C)Cc1ccccc1F)O2`: 1.75% (inactive); `CO[C@@H]1CN(C)C(=O)c2ccc(NS(=O)(=O)c3ccc(Cl)cc3)cc2OC[C@@H](C)N(C)C[C@H]1C`: -8.92% (inactive). Turning to `CCCNC(=O)N[C@@H]1C=C[C@H](CC(=O)NC2CCC2)O[C@H]1CO`, the inhibition was -0.778% (inactive). As for `Cc1csc(NC(=O)c2ccc(-c3ccc(Cl)cc3Cl)o2)n1`, the inhibition was -0.507% (inactive). For the molecule `C[C@H](CO)N1C[C@H](C)[C@H](CN(C)C(=O)c2ccccn2)Oc2ncc(-c3ccccc3F)cc2C1=O`, the inhibition is 0.464% (inactive). As for `Cc1cccc(OCCC(=O)Nc2ccccc2C(N)=O)c1`, the inhibition was -1.74% (inactive). `C[C@H](NC(=O)C[C@@H]1CC[C@H](NC(=O)CN2CCOCC2)[C@H](CO)O1)c1ccccc1`: the inhibition is -3.17% (inactive). For the molecule `C=CCN1C(=O)C2(OCCCO2)c2cccc(Cl)c21`, the inhibition was -2.09% (inactive). As for `CO[C@@H]1CN(C)C(=O)c2cc(NC(C)=O)ccc2OC[C@H](C)N(C(=O)CC2CC2)C[C@@H]1C`, the inhibition is 0.181% (inactive). In the case of `COc1ccccc1NC(=O)Nc1ccc2c(c1)OC[C@H](C)NC[C@H](C)[C@@H](OC)CN(C)C2=O`, the inhibition was 6.5% (inactive). With `C[C@@H]1CCCCO[C@H](CN(C)CC2CCCCC2)[C@H](C)CN([C@H](C)CO)C(=O)c2cc(NS(=O)(=O)c3ccc(F)cc3)ccc2O1`, the inhibition was 16% (active). Next, `C[C@@H]1CCCCO[C@H](CN(C)Cc2ccc(C(F)(F)F)cc2)[C@H](C)CN([C@H](C)CO)C(=O)c2cc(NC(=O)Nc3ccc(F)cc3)ccc2O1`: 5.62% (inactive); `C[C@@H]1CCCCO[C@@H](CN(C)S(C)(=O)=O)[C@H](C)CN([C@@H](C)CO)C(=O)c2cc(NS(=O)(=O)c3ccc(F)cc3)ccc2O1`: 1.65% (inactive); `C[C@H]1CN([C@@H](C)CO)S(=O)(=O)c2ccc(C#Cc3ccncc3)cc2O[C@@H]1CN(C)C(=O)Nc1ccc2c(c1)OCO2`: 4.3% (inactive).
